Experimental data: PubChem BioAssay (NCI)
Compounds without any hit were thinned out: in the full panel of roughly 79,000, 15% have a hit. A number with no mark means an inactive call. The source made the active and inactive calls. Rule as the data show it: active = growth inhibition above about 70%; inactive = the rest.

Assays:
[1] = NCI Yeast Anticancer Drug Screen. Data for the rad52 strain (AID 147);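 also: 0% = growth of vehicle-treated control cultures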; details: S. cerevisiae rad52 mutant growth inhibition, active compounds read high
Summary of the method: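 Measured: yeast growth inhibition. System: strain with a defined DNA damage repair alteration. Reference: vehicle-treated control cultures.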

[2] = NCI Yeast Anticancer Drug Screen. Data for the wt1 strain (AID 149);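 also: 0% = growth of vehicle-treated wt1 cultures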; details: S. cerevisiae wt1 strain (SPY 50644) growth inhibition, active compounds read high
Summary of the method: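 wt1 strain grown with compound or vehicle; inhibition taken from the growth difference.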

[3] = NCI Yeast Anticancer Drug Screen. Data for the rad50EPP+ strain (AID 151);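 also: 0% = growth of vehicle-treated control cultures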; details: S. cerevisiae rad50 mutant strain, active compounds read high
Summary of the method: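 One strain with a rad50 alteration (rad50EPP+) was compound-treated, its growth then compared to that of vehicle controls.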

[4] = NCI Yeast Anticancer Drug Screen. Data for the mgt1 strain (AID 153); details: S. cerevisiae mgt1 mutant growth inhibition, active compounds read high
Summary of the method: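 After exposure of the mgt1 yeast mutant to compound, growth was measured and reported as inhibition compared with vehicle controls.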

[5] = NCI Yeast Anticancer Drug Screen. Data for the rad50 strain (AID 155);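 also: 0% = growth of vehicle-only cultures of the same strain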; details: S. cerevisiae rad50 strain growth inhibition, active compounds read high
Summary of the method: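 DNA repair mutant yeast, compound exposure, growth read-out; inhibition is taken relative to vehicle.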

[6] = NCI Yeast Anticancer Drug Screen. Data for the mec2-1 strain (AID 157); details: S. cerevisiae mec2-1 strain, active compounds read high
Summary of the method: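 Test agents were screened against the mec2-1 yeast strain, with defined DNA repair or cell cycle alteration. Growth was scored as inhibition against vehicle-only controls.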

[7] = NCI Yeast Anticancer Drug Screen. Data for the rad14 strain (AID 159);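 also: 0% = growth of vehicle-treated control cultures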; details: S. cerevisiae rad14 strain growth inhibition, active compounds read high
Summary of the method: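 DNA repair-defective yeast, compound-exposed; % growth inhibition derived by comparison with vehicle-treated controls.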

[8] = NCI Yeast Anticancer Drug Screen. Data for the sgs1 mgt1 strain (AID 161);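 also: 0% = growth of cultures given vehicle only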; details: S. cerevisiae sgs1 mgt1 strain, active compounds read high
Summary of the method: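 Inhibition of yeast growth, normalised to vehicle-treated controls, is reported for a strain bearing genetic alterations in DNA damage repair.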

[9] = NCI Yeast Anticancer Drug Screen. Data for the CLN2oe strain (AID 163);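 also: 0% = growth of vehicle-only control cultures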; details: S. cerevisiae CLN2oe strain, active compounds read high
Summary of the method: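 Here, growth inhibition in a cell-cycle-altered yeast strain after compound exposure was quantified against vehicle control growth.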

[10] = NCI Yeast Anticancer Drug Screen. Data for the cln2 rad14 strain (AID 165);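 also: 0% = growth equal to vehicle treated cultures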; details: S. cerevisiae cln2 rad14 strain, active compounds read high
Summary of the method: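 Growth of compound-exposed yeast (cln2 rad14 genotype) measured and expressed as inhibition relative to vehicle.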

[11] = NCI Yeast Anticancer Drug Screen. Data for the bub3 strain (AID 167); details: S. cerevisiae bub3 mutant strain, active compounds read high
Summary of the method: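 In this screen, a yeast mutant lacking normal mitotic checkpoint function is challenged with compound. Relative growth versus vehicle gives the inhibition value.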

[12] = NCI Yeast Anticancer Drug Screen. Data for the mlh1 strain (AID 171);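 also: 0% = growth of vehicle-treated control cultures of the same strain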; details: S. cerevisiae mlh1 strain growth inhibition, active compounds read high
Summary of the method: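 Here the genetically defined yeast mutant is grown with each compound, and the extent to which its growth falls below that of vehicle-exposed cells is reported.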

[13] = NCI Yeast Anticancer Drug Screen. Data for the sgs1 strain (AID 173);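 also: 0% = growth of vehicle-only control cultures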; details: S. cerevisiae sgs1 mutant, active compounds read high
Summary of the method: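 Relative growth inhibition, referenced to vehicle, was determined in a yeast strain with a defined alteration affecting DNA damage repair or cell cycle control after compound exposure.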

[14] = NCI Yeast Anticancer Drug Screen. Data for the mlh1 rad18 strain (AID 175); details: S. cerevisiae mlh1 rad18 strain growth inhibition, active compounds read high
Summary of the method: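 In this whole-cell yeast screen, a strain with altered DNA damage repair is challenged with compound, and its growth is measured against matched vehicle-treated controls.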

[15] = NCI Yeast Anticancer Drug Screen. Data for the rad18 strain (AID 177); details: S. cerevisiae rad18 mutant growth inhibition, active compounds read high
Summary of the method: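 Screen uses a yeast strain with a defined lesion in DNA damage repair; compound effect is read as loss of growth compared to untreated vehicle cultures.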

[16] = at 5.0 µM (retest, dose inferred, filed as 0.5)
[17] = at 50.0 µM (retest, dose inferred, filed as 5.0)

Compound O=C1C=CC(=C(c2ccccc2)c2ccccc2)c2ccccc21 has a growth inhibition ([1]; at 1.2 µM) of 6%, a growth inhibition ([1]; at 3.7 µM) of 3% and a growth inhibition ([1]; at 11.0 µM) of -4%. It also gave a growth inhibition ([1]; at 33.0 µM) of 4%, a growth inhibition ([1]; at 100.0 µM) of 0% and a growth inhibition ([2]; at 1.2 µM) of 0%. For the same compound, the growth inhibition ([2]; at 3.7 µM) was 1%, the growth inhibition ([2]; at 11.0 µM) was 1% and the growth inhibition ([2]; at 33.0 µM) was 2%. It also gave a growth inhibition ([2]; at 100.0 µM) of 4%, a growth inhibition ([3]; at 1.2 µM) of 9% and a growth inhibition ([3]; at 3.7 µM) of 7%. It also gave a growth inhibition ([3]; at 11.0 µM) of 2%, a growth inhibition ([3]; at 33.0 µM) of 15% and a growth inhibition ([3]; at 100.0 µM) of 8%. It also gave a growth inhibition ([4]; at 1.2 µM) of 0%, a growth inhibition ([4]; at 3.7 µM) of 0% and a growth inhibition ([4]; at 11.0 µM) of -1%. For the same compound, the growth inhibition ([4]; at 33.0 µM) was -1%, the growth inhibition ([4]; at 100.0 µM) was 2% and the growth inhibition ([5]; at 1.2 µM) was 7%. For the same compound, the growth inhibition ([5]; at 3.7 µM) was 7%, the growth inhibition [5, 16] was 25% and the growth inhibition ([5]; at 11.0 µM) was -1%. For the same compound, the growth inhibition ([5]; at 33.0 µM) was 8%, the growth inhibition [5, 17] was 91% (active) and the growth inhibition ([5]; at 50.0 µM) was -6.5%. It also gave a growth inhibition ([5]; at 100.0 µM) of 10%, a growth inhibition ([6]; at 1.2 µM) of 0% and a growth inhibition ([6]; at 3.7 µM) of -1%. It also gave a growth inhibition [6, 16] of -1%, a growth inhibition ([6]; at 11.0 µM) of 1% and a growth inhibition ([6]; at 33.0 µM) of -1%. For the same compound, the growth inhibition [6, 17] was 89% (active), the growth inhibition ([6]; at 50.0 µM) was 15.1% and the growth inhibition ([6]; at 100.0 µM) was 2%. For the same compound, the growth inhibition ([7]; at 1.2 µM) was 5%, the growth inhibition ([7]; at 3.7 µM) was 2% and the growth inhibition ([7]; at 11.0 µM) was -2%. For the same compound, the growth inhibition ([7]; at 33.0 µM) was 1%, the growth inhibition ([7]; at 100.0 µM) was -2% and the growth inhibition [8, 16] was 43%. The growth inhibition [8, 17] was 93% (active), the growth inhibition ([8]; at 50.0 µM) was 6.15% and the growth inhibition ([9]; at 1.2 µM) was -1%. For the same compound, the growth inhibition ([9]; at 3.7 µM) was -3%, the growth inhibition ([9]; at 11.0 µM) was -9% and the growth inhibition ([9]; at 33.0 µM) was -8%. For the same compound, the growth inhibition ([9]; at 100.0 µM) was -9%, the growth inhibition [10, 16] was 25% and the growth inhibition [10, 17] was 86% (active). The growth inhibition ([10]; at 50.0 µM) was -44.3%, the growth inhibition ([11]; at 1.2 µM) was 0% and the growth inhibition ([11]; at 3.7 µM) was 1%. For the same compound, the growth inhibition [11, 16] was 53%, the growth inhibition ([11]; at 11.0 µM) was 3% and the growth inhibition ([11]; at 33.0 µM) was 9%. For the same compound, the growth inhibition [11, 17] was 92% (active), the growth inhibition ([11]; at 50.0 µM) was 25.1% and the growth inhibition ([11]; at 100.0 µM) was 21%. For the same compound, the growth inhibition ([12]; at 1.2 µM) was 2%, the growth inhibition ([12]; at 3.7 µM) was 0% and the growth inhibition ([12]; at 11.0 µM) was -3%. For the same compound, the growth inhibition ([12]; at 33.0 µM) was 1%, the growth inhibition ([12]; at 100.0 µM) was 0% and the growth inhibition ([13]; at 1.2 µM) was -11%. For the same compound, the growth inhibition ([13]; at 3.7 µM) was -25%, the growth inhibition ([13]; at 11.0 µM) was -10% and the growth inhibition ([13]; at 33.0 µM) was 10%. The growth inhibition ([13]; at 100.0 µM) was 18%, the growth inhibition [14, 16] was 69% and the growth inhibition [14, 17] was 92% (active). The growth inhibition ([14]; at 50.0 µM) was 13.2%, the growth inhibition ([15]; at 1.2 µM) was 6% and the growth inhibition ([15]; at 3.7 µM) was 4%. The growth inhibition ([15]; at 11.0 µM) was 1%, the growth inhibition ([15]; at 33.0 µM) was 4% and the growth inhibition ([15]; at 100.0 µM) was 2%.
In the case of CC(=O)OCC(=O)C1(O)CCC2C3CCC4CCCCC4(C)C3CCC21C (stereo not drawn), the growth inhibition ([1]; at 1.2 µM) is reported as -52%, the growth inhibition ([1]; at 3.7 µM) is reported as -27% and the growth inhibition ([1]; at 11.0 µM) is reported as 21%. For the same compound, the growth inhibition ([1]; at 33.0 µM) was 55%, the growth inhibition ([1]; at 100.0 µM) was 83% (active) and the growth inhibition ([2]; at 1.2 µM) was -20%. The growth inhibition ([2]; at 3.7 µM) was -14%, the growth inhibition ([2]; at 11.0 µM) was 7% and the growth inhibition ([2]; at 33.0 µM) was 50%. The growth inhibition ([2]; at 100.0 µM) was 77% (active), the growth inhibition ([3]; at 1.2 µM) was -9% and the growth inhibition ([3]; at 3.7 µM) was -16%. The growth inhibition ([3]; at 11.0 µM) was -40%, the growth inhibition ([3]; at 33.0 µM) was -22% and the growth inhibition ([3]; at 100.0 µM) was -25%. It also gave a growth inhibition ([4]; at 1.2 µM) of 3%, a growth inhibition ([4]; at 3.7 µM) of 3% and a growth inhibition ([4]; at 11.0 µM) of 34%. The growth inhibition ([4]; at 33.0 µM) was 57%, the growth inhibition ([4]; at 100.0 µM) was 88% (active) and the growth inhibition ([5]; at 1.2 µM) was 13%. The growth inhibition ([5]; at 3.7 µM) was -25%, the growth inhibition [5, 16] was 59% and the growth inhibition ([5]; at 11.0 µM) was 13%. For the same compound, the growth inhibition ([5]; at 33.0 µM) was 53%, the growth inhibition [5, 17] was 78% (active) and the growth inhibition ([5]; at 50.0 µM) was 83.2% (active). The growth inhibition ([5]; at 100.0 µM) was 87% (active), the growth inhibition ([6]; at 1.2 µM) was -3% and the growth inhibition ([6]; at 3.7 µM) was -10%.
